From PubChem
HT1080 IDH1KD tx: HT-1080 IDH1 knockdown cell toxicity (counter line); HT-1080 IDH1 knockdown viability, ATP luminescence, 48 h; Potency, µM (top dose mostly 46.1 µM), for inactives: at the highest dose activity, negative = toxicity, hits mostly cytotoxic; 2% of 360,000 active;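 note: potency is the fitted concentration of half-maximal effect; 0% = DMSO wells and -100% = cell-free medium wells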
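After a 2 h attachment period, IDH1KD HT-1080 cells took pin-transferred compound for 48 h at 37 °C; ATP-based luminescence after 10 min room-temperature reagent incubation reported viability.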
TDP1 cell CPT: growth inhibition of DT40 Tdp1-/-;hTDP1 cells with camptothecin (screen for TDP1 inhibitors) | chicken DT40 Tdp1-/-;hTDP1 cells + 20 nM CPT, ATP luminescence, 48 h | Potency, µM (titrated, usually from 46.2 µM), inactives show at the top dose activity change, negative = growth inhibition, actives largely listed as inhibitors | 12% of 420,000 active; note: potency is the fitted concentration of half-maximal effect; nearly all actives have a fitted effect of over 55% in size
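Cell growth measured by CellTiter-Glo luminescence after a minimum 48 h, 37 C compound exposure with 20 nM CPT in Tdp1-knockout DT40 cells stably expressing hTDP1, seeded 400/well; qHTS titration format.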
IL-1B inflam inh: inflammasome signaling inhibition, IL-1 beta readout | activity change, % at 57.5 µM | 4.7% of 360,000 active | THP-1 LPS/ATP IL-1B secretion, AlphaLISA, 16 h; hits give low values; in the data active = activity change below about -50%; inconclusive = mostly about -30% to -49%
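Secreted IL-1B measured by AlphaLISA bead assay after 16 h compound exposure of THP-1 cells; compounds (final up to 57.5 uM) added 1 h before LPS (250 ng/mL) and ATP (1.25 mM) stimulation; lower signal means less secretion.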
DT40 TDP1 no CPT: qHTS for Inhibitors of human tyrosyl-DNA phosphodiesterase 1 (TDP1): qHTS in cells in absence of CPT | DT40 Tdp1-/- hTDP1 cells, no CPT, ATP luminescence, 48 h | Potency, µM (doses to about 46.2 µM), for the others: top-dose activity change, negative = growth inhibition, usual class: inhibitors | 15% of 420,000 active | AID 686978, 2013; note: potency is the fitted concentration of half-maximal effect; nearly all actives have a fitted effect of over 55% in size
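Luminescent ATP content (CellTiter-Glo) served as the growth readout. Knockout chicken DT40 cells expressing human TDP1 were exposed to compounds without camptothecin for a minimum 48 hr at 37 °C.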
HT1080NT lethal: kills 2HG-producing HT-1080-NT fibrosarcoma cells. HT-1080-NT fibrosarcoma viability, CellTiter-Glo ATP luminescence, 48 h. Potency, µM (series often up to 46.1 µM), for the others: top-dose activity, negative = less viability, actives largely listed as cytotoxic. 1.6% of 360,000 active;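 note: NT is the 2HG producing partner of a matched IDH1 knockdown line; potency is the fitted concentration of half-maximal effect; 0% = DMSO-treated cells and -100% = media-only wells without cells; nearly all actives have a fitted effect of over 55% in size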
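Read-out is CellTiter-Glo luminescence after 10 minutes at room temperature, following 48 hours' compound treatment of HT-1080-NT cells (750 cells/well, RPMI, 5% FBS, 37 degrees C).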
* hit, by the source's call; ? = inconclusive; . = no result shown; [ ] = another dose, or the depositor's remark. This is a sample that favours compounds with a hit; in the whole collection about 19% have one here. Unless noted, calls come from the whole dose curve; as a rule, active = well fitted curve in the direction sought with a large enough effect; inconclusive = small, poorly fitted or top-dose-only effect, or another doubt; inactive = no such curve, though single readings can be large; an effect the other way counts as inactive or inconclusive. Unless noted, % is set by controls: 0 for no effect and ±100 for the full control effect.

SMILES	HT1080 IDH1KD tx	TDP1 cell CPT	IL-1B inflam inh	DT40 TDP1 no CPT	HT1080NT lethal
C#CCOCCOCCOCCNc1nc(N2CCN(C(=O)CCCCCCCCCCNC(=O)[C@H](CCCCN)n3cc(C[C@@H](C)CC)nn3)CC2)nc(N2CCN(C(=O)CCCCCCCCCCNC(=O)[C@@H]([C@H](C)O)n3cc(C)nn3)CC2)n1	?	4.6µM*	?	5.2µM*	?
Cc1ccc(NS(=O)(=O)c2cc(-c3n[nH]c(=O)c4ccccc34)ccc2C)cc1	15µM*	7.3µM*	-3	6.5µM*	18µM*
C=C1C(=O)O[C@@H]2[C@H]1CC[C@H](C)[C@]1(O)CCC(=O)[C@@]21C	?	23µM*	-69*	?	?
Cc1cccc(-n2ncc(C(=O)N3CCN(Cc4ccccc4)CC3)c2C2CCN(C(=O)OC(C)(C)C)CC2)c1	.	16µM*	.	16µM*	.
O=C(Nc1ccccc1N1CCOCC1)c1cc(=O)[nH]c2ccccc12	-4%	?	6	16µM*	1%
O=C(NCCNC(=O)c1cc(OCC(F)(F)F)ccc1OCC(F)(F)F)Nc1ccc(OC(F)(F)F)cc1	-18%	?	65	23µM*	-26%
COc1cc2c(=O)n(CCCN3CCOCC3)c(=S)[nH]c2c(OC)c1OC	12%	5.8µM*	38	23µM*	10%
COC(=O)[C@@]12CCCCN1[C@H](c1ccc(-c3cccc(Cl)c3)c(OC)c1)[C@@H]1C(=O)N(C)C(=O)[C@@H]12	?	?	?	21µM*	?
COc1ccc(/C=C/C(=O)Nc2ccc3nc(N4CCC(C)CC4)cc(C)c3c2)cc1OC	.	4.1µM*	.	4.6µM*	.
COc1ccc(CCNC(=O)[C@@H](NC(=O)N2CCn3c2nc2ccccc23)C(C)C)cc1OC	0%	?	-13	?	1%
Cc1ccc(C)c(N2CCN(C(=O)Cn3cccc3)CC2)c1	-1%	?	0	-22%	10%
CC(C)Cn1c(N)c(C(=O)COC(=O)c2cc(F)cc(F)c2)c(=O)n(C)c1=O	-17%	-25%	23	?	-14%
C=CCNC(=O)/C(=C/c1ccccc1OCC)NC(=O)c1ccccc1	9%	5%	-11	-2%	4%
O=C(CSc1cccc[n+]1[O-])Nc1cccc(Oc2ccccc2)c1	-13%	-5%	9	-9%	-8%
Cc1cc(C)n(-c2cccc(CN3CCC(CO)(Cc4ccccc4)CC3)c2)n1	-12%	?	-71*	23µM*	-12%
CN1C2Cc3c(n(C)c4ccccc34)C1CC=C2CO (stereo not drawn)	0%	-1%	38	3%	-18%
Cc1ccc(C)c(-c2nnc(NC(=O)c3ccc([N+](=O)[O-])o3)o2)c1	?	15µM*	-10	15µM*	?
CC(C)Cn1c(N)c(C(=O)COC(=O)c2cc(C3CC3)nc3ccccc23)c(=O)n(C)c1=O	?	?	-4	21µM*	21µM*
COc1ccc(S(=O)(=O)N(CC(=O)NC2CCCCC2)c2ccc(F)cc2)cc1	-17%	-15%	6	-20%	-16%
CC(C)(C)OC(=O)N1CCC2(CC1)Oc1ccc(F)cc1C(=O)C21CC(c2ccccc2)=NO1 (stereo not drawn)	-8%	23µM*	?	?	-4%
CC(C)(C)n1nnnc1C(CCc1ccccc1)N1CCN(C/C=C/c2ccccc2)CC1 (stereo not drawn)	?	?	-27	15µM*	?
Cc1ccccc1-c1nc(S(=O)(=O)c2ccccc2)c(N2CCCC2)o1	-12%	?	1	?	4%
Cc1ccc(N(C(=O)CNC(=O)c2ccco2)C(C(=O)NC2CCCCC2)c2cccnc2)cc1C (stereo not drawn)	3%	0%	-13	2%	8%
CCCCNC(=O)C(=O)Nc1ccc2c(c1)N(S(=O)(=O)c1cccs1)CCC2	8.2µM*	2.6µM*	35	1.8µM*	?
COc1ccc(C(C)(O)c2nc(-c3ccc(N(C)C)cc3)cs2)cc1 (stereo not drawn)	?	18µM*	-10	16µM*	12%
SMILES	HT1080 IDH1KD tx	TDP1 cell CPT	IL-1B inflam inh	DT40 TDP1 no CPT	HT1080NT lethal
Cc1cc(=O)[nH]c(SCC(=O)N2CCC(Cc3ccccc3)CC2)n1	-3%	3%	?	6%	-5%
COC(=O)c1cnc(Oc2ccc(NC(=O)NC(=O)c3c(F)cccc3F)cc2)cc1C(F)(F)F	1%	-6%	35	?	6%
Cc1ccc(-c2nn3c(=O)cc(CN4CCN(C(=O)Nc5cc(Cl)ccc5C)CC4)nc3s2)cc1	.	?	.	-2%	.
COc1ccccc1OCCC(=O)OCC(=O)NCc1ccc(F)cc1	3%	-3%	-15	-14%	7%
CCOc1cc2[nH]c(=S)n(C(C)C)c(=O)c2cc1OCC	-11%	18µM*	42	?	-11%
CS(=O)(=O)Cc1ccc(C(=O)Nc2cccc(-c3nc4ccccc4[nH]3)c2)cc1	?	?	-3	13µM*	-28%
O=C(O)CC(NC(=O)c1cccc([N+](=O)[O-])c1)c1ccc2c(c1)OCO2 (stereo not drawn)	9%	1%	8	-9%	9%
CSc1cccc(NC(=O)CN(C)S(=O)(=O)c2cnc[nH]2)c1	1%	-2%	27	1%	-4%
O=C(O)c1ccccc1Nc1cc(Cl)ccc1C(=O)O	.	5%	.	-3%	.
O=C(Nc1ccc2c(c1)OCCO2)C1CCN(S(=O)(=O)c2cccs2)CC1	22%	-6%	12	?	-1%
COC(=O)C[C@H]1C[C@@H]2c3cc(NC(=O)CN(C)C)ccc3O[C@@H]2[C@H](CO)O1	-8%	-23%	22	?	-4%
Cc1onc(-c2ccccc2Cl)c1C(=O)Nc1cccc2cccnc12	?	9.2µM*	-20	4.1µM*	-26%
Cc1ccc2c(c1)C(=O)C(=O)N2Cc1ccc(C(F)(F)F)cc1	-1%	0.92µM*	63	1µM*	-5%
CCn1ccc(C(=O)N2CCN(c3ncccn3)CC2)n1	1%	-4%	-4	21%	1%
O=C(Cc1cccc2ccccc12)Nc1ccccc1	-1%	23µM*	-7	?	-5%
CCOc1ccccc1CNC(=O)c1cc2c(=O)n(Cc3ccccc3)ccc2nc1C	.	18µM*	.	16µM*	.
CO[C@H]1[C@H](NC(=O)c2ccsc2)c2ccccc2C12CCN(Cc1cccc3ncccc13)CC2	.	-11%[9.04 µM]	.	?	.
O=C(Nc1ccc2c(c1)OCCO2)C1CCCN(S(=O)(=O)c2cccs2)C1 (stereo not drawn)	-13%	13µM*	7	?	-11%
O=C(CS(=O)(=O)c1ccc(Cl)cc1)Nc1nccs1	-13%	-4%	0	?	7%
